Measured values reported in paper PMC7862700, “An all-to-all approach to the identification of sequence-specific readers for epigenetic DNA modifications on cytosine”.

Experiments:
Test in all cases: DAPPL (digital affinity profiling via proximity ligation, sequencing); 10 mM Tris-HCl pH 7.5, 50 mM NaCl, 1 mM DTT, 4% glycerol, room temperature, 30 min; GST-TFs on glutathione beads, 16-mer random dsDNA library, 0.1% formaldehyde crosslink after washing; high values mean tight binding
[1] = molecular target: T1, FLI1 (Homo sapiens, UniProt Q01543 1-452); details: protein: recombinant; tags: N-terminal GST; dsDNA, one strand shown
T1 sequence: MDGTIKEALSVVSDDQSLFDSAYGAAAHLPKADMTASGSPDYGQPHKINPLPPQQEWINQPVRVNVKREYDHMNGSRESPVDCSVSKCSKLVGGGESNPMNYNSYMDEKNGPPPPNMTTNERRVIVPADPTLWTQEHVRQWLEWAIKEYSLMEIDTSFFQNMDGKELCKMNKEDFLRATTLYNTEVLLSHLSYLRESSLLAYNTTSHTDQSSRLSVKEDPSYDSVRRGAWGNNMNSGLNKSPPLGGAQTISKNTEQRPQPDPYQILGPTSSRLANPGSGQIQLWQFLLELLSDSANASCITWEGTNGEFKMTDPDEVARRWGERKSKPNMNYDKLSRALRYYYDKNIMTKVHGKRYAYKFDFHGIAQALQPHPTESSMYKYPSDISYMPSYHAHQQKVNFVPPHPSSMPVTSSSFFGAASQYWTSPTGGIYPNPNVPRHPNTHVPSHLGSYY
In short: (§1)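 Human transcription factors were made in yeast as GST fusions, captured on glutathione beads and barcoded with DNA. With a tag-only sample included, the pool was incubated with 200 nmole of a random double-stranded 16-mer DNA library in Tris/NaCl/DTT/glycerol buffer at room temperature for 30 min, then crosslinked with 0.1% formaldehyde after washing, ligated by proximity, amplified and sequenced. For binding signal, each hexamer's read frequency for a factor is divided by its frequency for the tag-only sample.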

[2] = molecular target: T2, ELK1 (Homo sapiens, UniProt P19419 1-428); details: protein: recombinant; tags: N-terminal GST; dsDNA, one strand shown
T2 sequence: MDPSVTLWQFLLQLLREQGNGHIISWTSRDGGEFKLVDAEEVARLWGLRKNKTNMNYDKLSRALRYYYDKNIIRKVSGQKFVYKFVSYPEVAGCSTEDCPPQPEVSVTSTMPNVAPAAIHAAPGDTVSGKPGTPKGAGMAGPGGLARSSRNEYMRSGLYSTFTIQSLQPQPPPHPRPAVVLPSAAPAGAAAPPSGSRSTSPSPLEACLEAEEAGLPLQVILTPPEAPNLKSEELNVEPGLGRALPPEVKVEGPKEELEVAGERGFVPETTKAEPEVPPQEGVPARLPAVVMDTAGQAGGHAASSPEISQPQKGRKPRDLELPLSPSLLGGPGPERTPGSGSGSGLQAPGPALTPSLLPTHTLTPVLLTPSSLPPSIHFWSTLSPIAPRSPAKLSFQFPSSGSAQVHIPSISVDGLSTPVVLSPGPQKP
In short: as §1

[3] = molecular target: T3, GABPA (Homo sapiens, UniProt Q06546 1-454); details: protein: recombinant; tags: N-terminal GST; dsDNA, one strand shown
T3 sequence: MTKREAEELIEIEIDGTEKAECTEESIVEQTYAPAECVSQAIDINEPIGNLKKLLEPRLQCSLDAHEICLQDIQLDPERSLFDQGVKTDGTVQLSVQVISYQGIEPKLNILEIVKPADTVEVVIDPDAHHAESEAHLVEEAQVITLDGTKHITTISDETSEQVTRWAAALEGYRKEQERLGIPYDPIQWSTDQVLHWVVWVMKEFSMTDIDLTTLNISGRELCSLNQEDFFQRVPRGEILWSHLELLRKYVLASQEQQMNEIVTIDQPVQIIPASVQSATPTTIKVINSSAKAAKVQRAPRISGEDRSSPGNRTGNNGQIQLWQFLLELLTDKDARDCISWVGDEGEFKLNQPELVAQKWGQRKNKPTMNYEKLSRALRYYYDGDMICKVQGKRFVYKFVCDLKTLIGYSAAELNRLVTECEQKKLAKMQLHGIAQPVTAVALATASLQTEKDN
In short: as §1

[4] = molecular target: T4, ERG (Homo sapiens, UniProt P11308 1-479); details: protein: recombinant; tags: N-terminal GST; dsDNA, one strand shown
T4 sequence: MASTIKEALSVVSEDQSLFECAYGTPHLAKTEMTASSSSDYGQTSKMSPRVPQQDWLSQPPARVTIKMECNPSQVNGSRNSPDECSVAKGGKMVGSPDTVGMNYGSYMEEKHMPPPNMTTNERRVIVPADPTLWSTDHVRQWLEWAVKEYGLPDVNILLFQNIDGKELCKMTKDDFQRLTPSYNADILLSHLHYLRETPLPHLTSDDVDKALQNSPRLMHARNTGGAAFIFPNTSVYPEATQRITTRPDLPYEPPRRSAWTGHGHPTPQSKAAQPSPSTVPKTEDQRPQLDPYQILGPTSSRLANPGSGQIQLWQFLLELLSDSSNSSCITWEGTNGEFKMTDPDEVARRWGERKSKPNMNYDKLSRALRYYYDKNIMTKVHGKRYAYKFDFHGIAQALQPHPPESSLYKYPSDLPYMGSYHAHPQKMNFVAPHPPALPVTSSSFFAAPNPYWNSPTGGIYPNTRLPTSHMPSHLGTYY
In short: as §1

[5] = molecular target: ELF1 (Homo sapiens, UniProt P32519 1-619); details: protein: recombinant; tags: N-terminal GST; dsDNA, one strand shown
Chain of ELF1 (P32519 whole entry): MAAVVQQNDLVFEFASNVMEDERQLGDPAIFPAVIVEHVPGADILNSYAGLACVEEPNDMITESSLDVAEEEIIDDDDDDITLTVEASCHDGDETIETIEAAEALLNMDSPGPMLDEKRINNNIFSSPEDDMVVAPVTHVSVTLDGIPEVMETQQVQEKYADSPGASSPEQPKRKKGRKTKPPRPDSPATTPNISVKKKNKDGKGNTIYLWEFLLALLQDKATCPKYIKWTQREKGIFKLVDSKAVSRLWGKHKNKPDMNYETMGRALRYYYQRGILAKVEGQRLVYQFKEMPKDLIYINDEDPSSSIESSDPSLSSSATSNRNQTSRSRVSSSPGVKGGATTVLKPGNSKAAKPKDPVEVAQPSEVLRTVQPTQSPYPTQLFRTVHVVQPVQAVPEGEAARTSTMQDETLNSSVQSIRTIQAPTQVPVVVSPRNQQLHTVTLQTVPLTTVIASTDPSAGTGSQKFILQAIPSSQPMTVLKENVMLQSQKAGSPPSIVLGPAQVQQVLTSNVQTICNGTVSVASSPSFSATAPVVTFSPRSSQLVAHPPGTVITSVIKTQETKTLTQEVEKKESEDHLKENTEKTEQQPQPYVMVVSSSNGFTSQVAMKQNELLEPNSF
In short: as §1

[6] = molecular target: T5, EHF (Homo sapiens, UniProt Q9NZC4 1-300); details: protein: recombinant; tags: N-terminal GST; dsDNA, one strand shown
T5 sequence: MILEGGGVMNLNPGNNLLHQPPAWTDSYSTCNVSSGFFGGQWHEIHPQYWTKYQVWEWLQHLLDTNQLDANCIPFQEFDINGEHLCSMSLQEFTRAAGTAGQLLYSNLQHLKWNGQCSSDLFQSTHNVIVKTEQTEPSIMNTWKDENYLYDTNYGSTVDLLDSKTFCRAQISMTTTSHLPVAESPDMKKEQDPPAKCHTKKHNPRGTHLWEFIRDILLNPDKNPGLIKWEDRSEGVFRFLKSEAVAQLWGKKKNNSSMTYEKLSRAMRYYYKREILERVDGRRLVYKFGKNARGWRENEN
In short: as §1

[7] = molecular target: T6, ELK3 (Homo sapiens, UniProt P41970 1-407); details: protein: recombinant; tags: N-terminal GST; dsDNA, one strand shown
T6 sequence: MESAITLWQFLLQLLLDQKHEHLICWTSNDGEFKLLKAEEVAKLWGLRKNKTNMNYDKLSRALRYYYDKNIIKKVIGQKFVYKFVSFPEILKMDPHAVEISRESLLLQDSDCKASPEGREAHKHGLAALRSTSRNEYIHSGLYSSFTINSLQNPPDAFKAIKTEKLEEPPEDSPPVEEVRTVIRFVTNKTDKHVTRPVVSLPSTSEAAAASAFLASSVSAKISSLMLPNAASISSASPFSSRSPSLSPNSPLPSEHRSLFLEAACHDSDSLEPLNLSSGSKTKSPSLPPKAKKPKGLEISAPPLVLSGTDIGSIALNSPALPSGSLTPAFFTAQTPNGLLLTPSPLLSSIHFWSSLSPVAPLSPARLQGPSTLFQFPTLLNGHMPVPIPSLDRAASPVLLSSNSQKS
In short: as §1

[8] = molecular target: ETV5 (Homo sapiens, UniProt P41161 1-510); details: protein: recombinant; tags: N-terminal GST; dsDNA, one strand shown
Chain of ETV5 (P41161 whole entry): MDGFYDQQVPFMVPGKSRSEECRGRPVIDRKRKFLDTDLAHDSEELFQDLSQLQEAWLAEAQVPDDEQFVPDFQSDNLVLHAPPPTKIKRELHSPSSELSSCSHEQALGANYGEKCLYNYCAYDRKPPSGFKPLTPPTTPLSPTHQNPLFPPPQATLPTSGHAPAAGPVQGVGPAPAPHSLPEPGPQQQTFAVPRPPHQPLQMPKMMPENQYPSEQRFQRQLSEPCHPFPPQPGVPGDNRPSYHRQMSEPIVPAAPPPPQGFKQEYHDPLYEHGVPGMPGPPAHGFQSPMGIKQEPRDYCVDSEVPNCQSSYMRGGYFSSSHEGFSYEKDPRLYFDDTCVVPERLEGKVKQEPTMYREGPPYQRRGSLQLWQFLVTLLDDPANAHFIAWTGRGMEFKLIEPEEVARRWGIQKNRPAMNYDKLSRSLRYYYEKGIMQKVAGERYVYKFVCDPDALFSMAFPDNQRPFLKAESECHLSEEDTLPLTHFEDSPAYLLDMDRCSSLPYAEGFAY
In short: as §1

[9] = molecular target: HSF1 (Homo sapiens, UniProt Q00613 1-529); details: protein: recombinant; tags: N-terminal GST; chain copies: 3; dsDNA, one strand shown
Chain of HSF1 (Q00613 whole entry): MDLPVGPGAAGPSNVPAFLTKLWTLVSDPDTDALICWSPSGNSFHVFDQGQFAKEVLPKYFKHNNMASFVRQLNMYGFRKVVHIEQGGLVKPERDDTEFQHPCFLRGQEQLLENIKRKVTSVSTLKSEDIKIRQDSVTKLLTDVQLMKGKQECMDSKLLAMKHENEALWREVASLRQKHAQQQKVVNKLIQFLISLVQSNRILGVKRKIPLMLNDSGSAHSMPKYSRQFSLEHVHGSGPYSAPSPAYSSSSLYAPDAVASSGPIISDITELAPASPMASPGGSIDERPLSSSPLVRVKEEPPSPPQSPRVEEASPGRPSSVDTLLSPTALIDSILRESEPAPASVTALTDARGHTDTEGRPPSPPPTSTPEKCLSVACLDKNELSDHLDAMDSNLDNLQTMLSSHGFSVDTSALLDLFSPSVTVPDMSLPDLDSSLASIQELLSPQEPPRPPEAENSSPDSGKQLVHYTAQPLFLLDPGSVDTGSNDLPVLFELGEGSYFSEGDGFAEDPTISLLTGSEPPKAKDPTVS
In short: as §1

[10] = molecular target: T7, SPIC (Homo sapiens, UniProt Q8N5J4 1-248); details: protein: recombinant; tags: N-terminal GST; dsDNA, one strand shown
T7 sequence: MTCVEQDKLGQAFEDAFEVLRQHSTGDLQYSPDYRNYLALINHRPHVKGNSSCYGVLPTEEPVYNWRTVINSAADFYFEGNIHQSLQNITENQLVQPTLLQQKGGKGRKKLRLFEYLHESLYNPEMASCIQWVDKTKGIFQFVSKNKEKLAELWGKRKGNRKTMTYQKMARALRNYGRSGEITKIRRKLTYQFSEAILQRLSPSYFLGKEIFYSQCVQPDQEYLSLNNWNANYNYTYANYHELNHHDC
In short: as §1

[11] = molecular target: ELF4 (Homo sapiens, UniProt Q99607 1-663); details: protein: recombinant; tags: N-terminal GST; dsDNA, one strand shown
Chain of ELF4 (Q99607 whole entry): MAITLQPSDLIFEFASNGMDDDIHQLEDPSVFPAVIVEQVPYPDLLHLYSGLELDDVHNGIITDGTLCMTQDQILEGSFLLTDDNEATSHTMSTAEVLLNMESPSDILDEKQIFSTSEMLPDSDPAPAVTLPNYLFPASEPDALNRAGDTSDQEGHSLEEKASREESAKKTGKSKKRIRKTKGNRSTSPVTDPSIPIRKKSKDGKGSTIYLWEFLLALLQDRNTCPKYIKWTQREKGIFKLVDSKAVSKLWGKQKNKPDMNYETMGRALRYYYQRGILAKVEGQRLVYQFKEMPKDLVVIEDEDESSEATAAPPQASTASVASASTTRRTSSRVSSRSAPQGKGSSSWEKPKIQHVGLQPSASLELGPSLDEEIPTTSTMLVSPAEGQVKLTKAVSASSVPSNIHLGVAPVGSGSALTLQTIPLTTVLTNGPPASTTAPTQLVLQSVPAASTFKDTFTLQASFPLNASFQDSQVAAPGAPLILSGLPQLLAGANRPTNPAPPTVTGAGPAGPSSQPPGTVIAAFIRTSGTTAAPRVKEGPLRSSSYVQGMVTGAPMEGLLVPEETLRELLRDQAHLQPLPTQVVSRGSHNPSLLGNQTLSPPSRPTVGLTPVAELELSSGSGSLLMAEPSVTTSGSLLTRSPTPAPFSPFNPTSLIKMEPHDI
In short: as §1

[12] = molecular target: T8, ETV2 (Homo sapiens, UniProt O00321 1-342); details: protein: recombinant; tags: N-terminal GST; dsDNA, one strand shown
T8 sequence: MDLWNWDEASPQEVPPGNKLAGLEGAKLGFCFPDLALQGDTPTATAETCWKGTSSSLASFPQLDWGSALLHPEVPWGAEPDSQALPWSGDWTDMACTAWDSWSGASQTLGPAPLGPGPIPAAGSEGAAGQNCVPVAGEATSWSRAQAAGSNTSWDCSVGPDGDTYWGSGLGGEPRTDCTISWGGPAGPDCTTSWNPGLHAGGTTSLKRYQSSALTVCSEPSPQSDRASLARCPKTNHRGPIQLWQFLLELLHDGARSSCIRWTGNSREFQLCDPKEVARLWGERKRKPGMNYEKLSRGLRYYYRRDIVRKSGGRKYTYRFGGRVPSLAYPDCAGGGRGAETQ
In short: as §1

[13] = molecular target: T9, ELF3 (Homo sapiens, UniProt P78545 1-371); details: protein: recombinant; tags: N-terminal GST; dsDNA, one strand shown
T9 sequence: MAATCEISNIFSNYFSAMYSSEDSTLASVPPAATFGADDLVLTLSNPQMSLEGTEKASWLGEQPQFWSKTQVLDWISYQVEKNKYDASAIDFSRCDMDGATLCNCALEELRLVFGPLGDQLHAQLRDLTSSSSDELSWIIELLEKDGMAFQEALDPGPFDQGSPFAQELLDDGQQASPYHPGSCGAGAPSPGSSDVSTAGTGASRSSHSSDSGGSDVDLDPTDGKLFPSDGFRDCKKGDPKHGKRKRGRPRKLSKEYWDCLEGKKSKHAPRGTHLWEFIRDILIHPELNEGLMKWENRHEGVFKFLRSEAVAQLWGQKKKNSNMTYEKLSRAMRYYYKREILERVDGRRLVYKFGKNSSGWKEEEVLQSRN
In short: as §1

[14] = molecular target: ETV1 (Homo sapiens, UniProt P50549 1-477); details: protein: recombinant; tags: N-terminal GST; dsDNA, one strand shown
Chain of ETV1 (P50549 whole entry): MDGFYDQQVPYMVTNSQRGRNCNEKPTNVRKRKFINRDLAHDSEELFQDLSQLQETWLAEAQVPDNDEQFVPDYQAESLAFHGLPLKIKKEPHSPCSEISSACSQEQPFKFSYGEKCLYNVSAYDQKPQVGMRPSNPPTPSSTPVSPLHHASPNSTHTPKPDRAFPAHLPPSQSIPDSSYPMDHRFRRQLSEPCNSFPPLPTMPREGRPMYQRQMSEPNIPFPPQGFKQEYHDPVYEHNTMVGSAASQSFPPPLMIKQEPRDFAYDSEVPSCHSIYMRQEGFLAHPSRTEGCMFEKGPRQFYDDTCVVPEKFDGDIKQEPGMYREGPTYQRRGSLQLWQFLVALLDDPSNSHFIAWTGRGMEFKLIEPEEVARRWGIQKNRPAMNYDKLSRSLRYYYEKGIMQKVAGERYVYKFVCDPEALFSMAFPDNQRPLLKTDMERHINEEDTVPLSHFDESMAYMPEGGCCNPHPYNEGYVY
In short: as §1

[15] = molecular target: SPI1 (Homo sapiens, UniProt P17947 1-270); details: protein: recombinant; tags: N-terminal GST; dsDNA, one strand shown
In short: as §1

[16] = molecular target: SPIB (Homo sapiens, UniProt Q01892 1-262); details: protein: recombinant; tags: N-terminal GST; dsDNA, one strand shown
Chain of SPIB (Q01892 whole entry): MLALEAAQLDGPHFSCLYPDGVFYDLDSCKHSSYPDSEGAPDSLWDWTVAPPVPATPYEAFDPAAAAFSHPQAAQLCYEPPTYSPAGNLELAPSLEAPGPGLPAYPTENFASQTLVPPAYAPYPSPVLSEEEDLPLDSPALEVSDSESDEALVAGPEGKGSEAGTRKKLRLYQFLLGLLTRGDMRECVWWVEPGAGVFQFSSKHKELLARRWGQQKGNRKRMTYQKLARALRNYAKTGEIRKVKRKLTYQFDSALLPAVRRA
In short: as §1

[17] = molecular target: T10, FEV (Homo sapiens, UniProt Q99581 1-238); details: protein: recombinant; tags: N-terminal GST; dsDNA, one strand shown
T10 sequence: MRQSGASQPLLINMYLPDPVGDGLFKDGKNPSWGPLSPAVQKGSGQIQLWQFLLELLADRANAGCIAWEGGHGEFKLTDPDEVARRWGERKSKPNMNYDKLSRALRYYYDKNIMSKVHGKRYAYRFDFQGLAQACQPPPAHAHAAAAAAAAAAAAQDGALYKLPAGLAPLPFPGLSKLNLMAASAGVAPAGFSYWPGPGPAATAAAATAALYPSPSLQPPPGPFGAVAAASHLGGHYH
In short: as §1

[18] = molecular target: CRX (Homo sapiens, UniProt O43186 1-299); details: protein: recombinant; tags: N-terminal GST; dsDNA, one strand shown
Chain of CRX (O43186 whole entry): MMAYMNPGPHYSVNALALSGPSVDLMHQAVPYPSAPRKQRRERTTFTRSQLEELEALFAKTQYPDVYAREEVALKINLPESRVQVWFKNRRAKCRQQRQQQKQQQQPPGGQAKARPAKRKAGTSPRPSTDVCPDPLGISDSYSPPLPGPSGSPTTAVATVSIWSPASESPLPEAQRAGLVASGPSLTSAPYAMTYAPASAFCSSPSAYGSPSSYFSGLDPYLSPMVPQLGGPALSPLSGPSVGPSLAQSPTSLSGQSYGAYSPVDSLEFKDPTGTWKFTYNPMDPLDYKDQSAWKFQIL
In short: as §1

| Sequence | binding signal [1] | binding signal [2] | binding signal [3] | binding signal [4] | binding signal [5] | binding signal [6] | binding signal [7] | binding signal [8] | binding signal [9] | binding signal [10] | binding signal [11] | binding signal [12] | binding signal [13] | binding signal [14] | binding signal [15] | binding signal [16] | binding signal [17] | binding signal [18] |
| --- | --- | --- | --- | --- | --- | --- | --- | --- | --- | --- | --- | --- | --- | --- | --- | --- | --- | --- |
| AACGTA | 1.06 fold enrichment (6-mer frequency, TF over GST control) | 1.05 fold enrichment (6-mer frequency, TF over GST control) | 1.02 fold enrichment (6-mer frequency, TF over GST control) | 1.04 fold enrichment (6-mer frequency, TF over GST control) | 1.02 fold enrichment (6-mer frequency, TF over GST control) | 1.01 fold enrichment (6-mer frequency, TF over GST control) | 1.11 fold enrichment (6-mer frequency, TF over GST control) | 1.04 fold enrichment (6-mer frequency, TF over GST control) | 1.03 fold enrichment (6-mer frequency, TF over GST control) | 1.02 fold enrichment (6-mer frequency, TF over GST control) | 1.03 fold enrichment (6-mer frequency, TF over GST control) | 1.01 fold enrichment (6-mer frequency, TF over GST control) | 1.01 fold enrichment (6-mer frequency, TF over GST control) | 1.06 fold enrichment (6-mer frequency, TF over GST control) | – | – | – | – |
| CAAATT | 1.15 fold enrichment (6-mer frequency, TF over GST control) | 1.12 fold enrichment (6-mer frequency, TF over GST control) | 1.2 fold enrichment (6-mer frequency, TF over GST control) | 1.16 fold enrichment (6-mer frequency, TF over GST control) | 1.14 fold enrichment (6-mer frequency, TF over GST control) | 1.11 fold enrichment (6-mer frequency, TF over GST control) | 1.14 fold enrichment (6-mer frequency, TF over GST control) | 1.2 fold enrichment (6-mer frequency, TF over GST control) | 1.17 fold enrichment (6-mer frequency, TF over GST control) | 1.16 fold enrichment (6-mer frequency, TF over GST control) | 1.07 fold enrichment (6-mer frequency, TF over GST control) | 1.09 fold enrichment (6-mer frequency, TF over GST control) | 1.17 fold enrichment (6-mer frequency, TF over GST control) | 1.18 fold enrichment (6-mer frequency, TF over GST control) | 1.15 fold enrichment (6-mer frequency, TF over GST control) | 1.08 fold enrichment (6-mer frequency, TF over GST control) | 1.14 fold enrichment (6-mer frequency, TF over GST control) | 1.12 fold enrichment (6-mer frequency, TF over GST control) |
